Assay results: PubChem BioAssay (NCI)
This is part of a sample that, as a whole, favours compounds with a hit. Of some 83,000 tested, about 20% had one in any assay.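 How to read the values: 0–100, growth inhibition (40 = 60% inhibited); 0, no net growth; -100 to 0, cell death (-40 = 40% of starting cells died; -100 = all dead).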 The source made the active and inactive calls. The calls were made as follows: active = growth percent below 10; inactive = the rest.

Key:
Test in all cases: NCI-60 one-dose screen, 48 h (100 = growth as untreated, 0 = no growth, -100 = all killed)
[1] = test system: SK-MEL-2 melanoma; conditions: 10 µM unless noted
[2] = test system: EKVX NSCLC; conditions: 10 µM unless noted
[3] = test system: SN12C renal; conditions: 10 µM unless noted
[4] = test system: UO-31 renal; conditions: 10 µM unless noted
[5] = test system: TK-10 renal; conditions: 10 µM unless noted
[6] = test system: ACHN renal; conditions: 10 µM unless noted
[7] = test system: CAKI-1 renal; conditions: 10 µM
[8] = test system: A498 renal; conditions: 10 µM unless noted
[9] = test system: CCRF-CEM leukemia; conditions: 10 µM unless noted
[10] = test system: MOLT-4 leukemia; conditions: 10 µM unless noted
[11] = test system: SR leukemia; conditions: 10 µM unless noted
[12] = test system: RPMI-8226 leukemia; conditions: 10 µM unless noted
[13] = test system: OVCAR-8 ovarian; conditions: 10 µM unless noted
[14] = test system: OVCAR-5 ovarian; conditions: 10 µM unless noted
[15] = test system: OVCAR-4 ovarian; conditions: 10 µM unless noted
[16] = test system: SK-OV-3 ovarian; conditions: 10 µM unless noted
[17] = test system: HS 578T breast; conditions: 10 µM unless noted
[18] = test system: NCI/ADR-RES ovarian; conditions: 10 µM unless noted
[19] = test system: IGROV1 ovarian; conditions: 10 µM unless noted
[20] = test system: OVCAR-3 ovarian; conditions: 10 µM unless noted

Measured: growth

O=C1c2c(c3c4cccnc4[nH]c3c3ccc4ccccc4c23)C(=O)N1CCN1CCCCC1
inactive: [1] 114% | [2] 78% | [3] 45.2% | [4] 36.9% | [5] 104% | [6] 20% | [7] 22.8% | [8] 80.1% | [9] 17.9% | [11] 15.4% | [12] 70.3% | [13] 49.5% | [14] 88.6% | [15] 95.2% | [16] 62.9% | [17] 105% | [18] 41.2%
active: [10] 6.84%

Oc1ccc(CSc2nnc(-c3ccc(Br)cc3)o2)c2cccnc12
active: [4] 7.37% | [17] -2.18%
inactive: [1] 68.1% | [2] 58.9% | [3] 45.2% | [5] 60% | [6] 17.8% | [7] 25.6% | [8] 74.5% | [9] 15.2% | [10] 24.1% | [11] 42.3% | [12] 10.8% | [13] 27.7% | [14] 89.6% | [15] 22% | [16] 50.2% | [19] 31.6% | [18] 13.4%

Cc1cnc2nc(NN)[nH]n12
inactive: [1] 102% | [2] 98.5% | [3] 98.6% | [4] 81.3% | [5] 105% | [6] 98.4% | [7] 86.2% | [8] 111% | [9] 102% | [10] 102% | [11] 101% | [12] 104% | [13] 98% | [14] 101% | [15] 104% | [16] 102% | [19] 97.6% | [17] 107% | [18] 104%

CCN(CC)CCN1C(=O)c2c(c3c4cccnc4[nH]c3c3ccc4ccccc4c23)C1=O
inactive: [1] 107% | [2] 89% | [3] 71.9% | [4] 53.2% | [5] 121% | [6] 35.9% | [7] 46.5% | [8] 77.3% | [9] 21.9% | [10] 12.8% | [12] 73.1% | [13] 62.3% | [14] 111% | [15] 102% | [16] 64.4% | [19] 55% | [17] 109% | [18] 55.5%
active: [11] 3.65%

NC(=S)N/N=C(/C=C/c1cn(-c2ccccc2)nc1-c1ccc(Cl)cc1)c1cc2ccccc2oc1=O
inactive: [1] 82.5% | [2] 35% | [3] 44.3% | [4] 28.5% | [5] 89.9% | [6] 43.7% | [7] 45.9% | [8] 69.3% | [10] 23.7% | [11] 39.7% | [12] 41% | [13] 31.3% | [14] 67.3% | [15] 39.4% | [16] 85.2% | [20] 14.8% | [17] 69.2% | [18] 25.4%
active: [9] 8.22%

C#C[C@]1(O)CC[C@H]2[C@@H]3CC=C4c5sc(Nc6ccc(OC)nc6)nc5CC[C@]4(C)[C@H]3CC[C@@]21C
inactive: [1] 68% | [2] 48.7% | [3] 70.5% | [4] 32.6% | [5] 124% | [6] 33.4% | [7] 23.8% | [8] 25.9% | [13] 27.7% | [14] 83.9% | [15] 76.1% | [16] 44.4% | [19] 29.7% | [18] 59%
active: [9] 8.55% | [10] 3.4% | [11] 7.7% | [12] -21.7% | [17] 3.53%

N#Cc1c(NC(=O)c2ccccc2C(F)(F)F)sc2c1CCC(=O)C2
active: [4] -25.2% | [6] -32.8% | [7] -11.1% | [12] -2.1% | [14] 8.8% | [15] 2.89% | [20] 4.15% | [18] 4.69%
inactive: [1] 12.2% | [2] 12.4% | [3] 14.5% | [5] 35.1% | [8] 81.8% | [9] 13% | [10] 11.2% | [11] 20.8% | [13] 16.3% | [16] 91.1% | [17] 30.4%

O=c1oc2ccc(-c3ccc(F)cc3F)cc2c(=O)n1-c1cccc(C(F)(F)F)c1
active: [1] -12.5% | [2] 8.73% | [3] 1.14% | [4] -18.5% | [6] 4.3% | [7] -12.2% | [8] -34.1% | [10] 5.65% | [12] -12.9% | [16] 0.403% | [19] 8.17% | [17] -4.83% | [18] 4%
inactive: [5] 15.4% | [9] 22.6% | [11] 18.4% | [13] 12.4% | [14] 10.4% | [15] 13.4%

ClC(Cl)c1nc(-c2cccs2)n2nc(-c3ccccc3)cc2n1
active: [2] -26.8% | [4] -53.7% | [5] -10.8% | [6] -23.5% | [7] -15% | [8] -78.5% | [12] -25.6% | [14] -8.51% | [20] -37.4% | [17] -21.1% | [18] -20.7%
inactive: [1] 77.6% | [3] 50.6% | [9] 67.9% | [10] 44% | [11] 58.1% | [13] 12% | [15] 10.7% | [16] 20.2%

Oc1ccc(CSc2nnc(-c3ccc(Br)cc3)n2-c2ccccc2)c2cccnc12
active: [4] 8.19%
inactive: [1] 39.4% | [2] 43.1% | [3] 35% | [5] 36.5% | [6] 27% | [7] 36.7% | [8] 63.8% | [9] 22.9% | [10] 32.3% | [11] 37.7% | [12] 13.7% | [13] 23.4% | [14] 54.4% | [15] 35.7% | [16] 23.3% | [20] 41.5% | [17] 13% | [18] 12.2%

CCCCSc1nnc(-c2ccc(-c3ccc(Cl)cc3)nc2C)o1
inactive: [1] 106% | [2] 95.4% | [3] 98.2% | [4] 93.4% | [5] 109% | [6] 104% | [7] 95.4% | [8] 71% | [9] 99.7% | [10] 96.3% | [11] 95.5% | [12] 103% | [13] 109% | [14] 101% | [15] 102% | [16] 111% | [19] 99.1% | [17] 105% | [18] 99.8%

O=C1c2c(c3c4cccnc4[nH]c3c3ccc4ccccc4c23)C(=O)N1CCN1CCOCC1
inactive: [1] 98.4% | [2] 86.7% | [3] 68.4% | [4] 54.5% | [5] 112% | [6] 41.3% | [7] 46.2% | [8] 69% | [9] 23.9% | [11] 21.8% | [12] 42.5% | [13] 47.2% | [14] 98.3% | [15] 84.4% | [16] 86.9% | [19] 57.7% | [17] 82.1% | [18] 47%
active: [10] 7.9%

CC1CCN(S(=O)(=O)c2ncsc2-c2ccccc2)CC1
inactive: [1] 96.2% | [2] 74.7% | [3] 95.4% | [4] 86.9% | [5] 127% | [6] 87% | [7] 77.4% | [8] 81.6% | [9] 74.2% | [10] 66.7% | [11] 55.7% | [12] 25.5% | [13] 101% | [14] 94.8% | [15] 88.5% | [16] 95% | [17] 40.3% | [18] 90%

COc1ccc(-c2nnc(SCc3ccc(O)c4ncccc34)n2-c2ccccc2)cc1
inactive: [1] 33.8% | [2] 23.6% | [3] 24.3% | [5] 38.4% | [7] 11.5% | [8] 35.3% | [9] 10.7% | [10] 17.2% | [11] 34.3% | [12] 10.9% | [13] 16.1% | [14] 53.3% | [15] 13.6% | [16] 12.5% | [17] 22.1%
active: [4] -12.2% | [6] 4.43% | [20] 8.67% | [18] 4.3%

Oc1ccc(CSc2nnc(-c3ccccc3)n2-c2ccccc2)c2cccnc12
inactive: [1] 30.8% | [2] 18.5% | [3] 19.5% | [5] 27.3% | [7] 10.5% | [8] 12.7% | [10] 15.6% | [11] 33.6% | [12] 10.9% | [13] 16.8% | [14] 43.7% | [15] 15.8%
active: [4] -19.8% | [6] 6.88% | [9] 9.93% | [16] 9.62% | [19] 9.4% | [17] 9.17% | [18] 8.58%

CC(C)=CCC[C@](C)(O)[C@H]1CC[C@]2(C)[C@@H]1CC[C@@H]1[C@@]3(C)CCC(NC(=O)c4ccccc4C(=O)O)C(C)(C)[C@@H]3CC[C@]12C (some centres not stated)
inactive: [1] 39.8% | [2] 101% | [3] 92.9% | [4] 85.2% | [5] 106% | [6] 73.5% | [7] 66.4% | [8] 103% | [9] 95.9% | [10] 97.5% | [11] 86.9% | [12] 90.9% | [13] 96.3% | [14] 94.9% | [15] 105% | [16] 104% | [19] 102% | [17] 89.2% | [18] 98.3%
